Assay [1] in a line: A CellTox Green Cytotoxicity Assay to monitor cytotoxicity in HepG2 cells - 8 hour (AID 1224890). Further: nearly all actives have a fitted effect of over 45% in size. Further: potency means the concentration at half of the fitted maximal effect. The procedure, abridged: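 First, HepG2 cells (600/well) mixed with reagent were plated; second, after 5 h at 37 C they received compounds via pintool; third, fluorescence was measured at 0 h through 40 h at 8 h intervals.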
A short description of assay [2]: qHTS assay to identify small molecule antagonists of the estrogen receptor alpha (ER-alpha) signaling pathway using the BG1 cell line in the presence of 0.1 nM 17-beta-estradiol - cell viability counter screen (AID 1259241). Further: nearly all actives have a fitted effect of over 40% in size. In outline: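 VM7Luc4E2, 4,000 cells/well, phenol red-free medium + 10% charcoal-stripped FBS; 24 hr plating; cpd + 0.1 nM E2 final, 22 hr 37C/5% CO2; CellTiter-Fluor 30 min, fluorescence.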

The target of assay [3] is Androgen receptor (Homo sapiens) (UniProt P10275). Put plainly: qHTS assay to identify small molecule antagonists of the androgen receptor (AR) signaling pathway using the MDA cell line in the presence of 0.5 nM R1881 (AID 1259243). Further: nearly all actives have a fitted effect of over 50% in size. Further: potency means the concentration at half of the fitted maximal effect. The procedure, abridged:
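Antagonist mode quantitative HTS in MDA-kb2 MMTV-luciferase cells, agonist R1881 at 0.5 nM final, 16 hr exposure at 37C and 0% CO2, luminescent detection.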

Assay [4] concerns the target Estrogen receptor (Homo sapiens) (UniProt P03372). Put plainly: qHTS assay to identify small molecule antagonists of the estrogen receptor alpha (ER-alpha) signaling pathway using the BG1 cell line in the presence of 0.1 nM 17-beta-estradiol (AID 1259244). Further: nearly all actives have a fitted effect of over 50% in size. In outline: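 Reporter is a stably transfected luciferase under four estrogen responsive elements in VM7Luc4E2 cells expressing native full-length ER-alpha; inhibition of 0.1 nM (final) 17beta-estradiol-driven signal over 22 h is read by luminescence.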

The nature of assay [5]: qHTS assay to identify small molecule HDAC inhibitors (AID 1259364).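 Further: wild-type HCT-116 cells with endogenous class I/II HDAC activity; top concentration of the series differs between compounds; nearly all actives have a fitted effect of over 45% in size.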 The procedure, abridged: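 Quantitative high-throughput format: overnight-seeded HCT-116 cells got compounds for 2 hr at 37C; HDAC-Glo I/II reagent added, 30 min RT, luminescence measured.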
A short description of assay [6]: qHTS assay to identify small molecule HDAC inhibitors - cell viability counter screen (AID 1259365). Further: series mostly up to about 92 µM; nearly all actives have a fitted effect of over 50% in size. The procedure, abridged: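 Luminescence from CellTiter-Glo, developed 30min at room temperature, reports viability of wild-type HCT-116 cells treated 2hr with compounds at 37 C and 5% CO2 after overnight plating.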
Assay [7] can be described thus: qHTS assay to identify small molecule agonists of the sonic hedgehog signaling (Shh) pathway - cell viability counter screen (AID 1259366). Further: nearly all actives have a fitted effect of over 50% in size. In outline: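 Cytotoxicity counter screen run in the same wells as the Shh reporter assay. NIH/3T3 cells carrying a Gli1 response element–driven luciferase were treated with DMSO-dissolved compounds for 24hr, and live-cell protease activity was measured with CellTiter-Fluor.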

Assay [8] is described as follows: qHTS assay to identify small molecule antagonists of the sonic hedgehog signaling (Shh) pathway - cell viability counter screen (AID 1259367). Further: nearly all actives have a fitted effect of over 55% in size. The procedure, abridged:
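Viability was read by CellTiter-Fluor fluorescence in the same wells, reagent added 23 hr into compound treatment and incubated 1 hr at 37C. The 3T3 Gli1-Luc reporter cells (2,000/well) received conditioned medium after compound and ran 24 hr.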

Assay [9] in a line: qHTS assay to identify small molecule agonists of the sonic hedgehog signaling (Shh) pathway (AID 1259368; calls by dose curve;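 further: NIH/3T3-derived 3T3Gli1-Luc cells carrying a stable Gli1-driven firefly luciferase reporter; series mostly up to about 92 µM; nearly all actives have a fitted effect of over 15% in size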). In outline:
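Quantitative high-throughput format using a Gli1-driven firefly luciferase reporter line derived from NIH/3T3 cells. After a 24 hr compound treatment at 37 C and 5% CO2, luminescence reported Gli1 response element activity.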

Assay [10] is described as follows: qHTS assay to identify small molecule antagonists of the sonic hedgehog signaling (Shh) pathway (AID 1259369; calls by dose curve; further: nearly all actives have a fitted effect of over 45% in size; further: potency means the concentration at half of the fitted maximal effect). In outline:
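Stable Gli1-Luc reporter NIH/3T3 clone; quantitative HTS in stimulated mode with conditioned medium. Luminescence measured after 24hr compound treatment at 37 C.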

Assay [11] deals with Estrogen receptor beta (Homo sapiens) (UniProt Q92731). Put plainly: qHTS assay to identify small molecule antagonists of the estrogen receptor beta (ER-beta) signaling pathway (AID 1259378; active means well fitted inhibition curve with a large enough effect in the signal ratio in the repeat runs, not every such curve was filed as active; the % refers to the signal ratio). The procedure, abridged: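 Antagonist mode: compounds added to beta-lactamase reporter HEK293T ER-beta-UAS cells stimulated with E2 (1nM final), 16 hr at 37C. LiveBLAzer B/G FRET substrate, 2 hours room temperature, fluorescence read-out.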
Sequence of Estrogen receptor beta (Homo sapiens) (Q92731 whole entry, looked up): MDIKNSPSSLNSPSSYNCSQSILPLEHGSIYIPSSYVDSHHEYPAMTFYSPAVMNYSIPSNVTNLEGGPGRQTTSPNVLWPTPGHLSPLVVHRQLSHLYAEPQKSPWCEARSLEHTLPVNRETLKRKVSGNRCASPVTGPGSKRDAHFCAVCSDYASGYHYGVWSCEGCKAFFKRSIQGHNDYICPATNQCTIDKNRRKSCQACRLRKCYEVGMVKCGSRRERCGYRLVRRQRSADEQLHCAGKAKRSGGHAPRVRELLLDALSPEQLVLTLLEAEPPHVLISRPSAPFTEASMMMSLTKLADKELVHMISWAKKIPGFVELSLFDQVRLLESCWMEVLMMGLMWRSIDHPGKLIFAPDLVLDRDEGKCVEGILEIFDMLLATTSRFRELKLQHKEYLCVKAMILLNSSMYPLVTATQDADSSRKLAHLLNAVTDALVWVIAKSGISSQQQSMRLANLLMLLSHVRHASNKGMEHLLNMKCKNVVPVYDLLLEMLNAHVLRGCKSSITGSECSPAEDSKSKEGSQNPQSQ

A short description of assay [12]: qHTS assay to identify small molecule agonists of the androgen receptor (AR) signaling pathway in the presence of an antagonist - cell viability counter screen (AID 1259379).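 Further: MDA-kb2 human breast cancer cells carrying an MMTV luciferase reporter; series mostly up to about 92 µM; nearly all actives have a fitted effect of over 25% in size.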 The procedure, abridged:
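Nilutamide-containing (3.0uM final) MDA-kb2 cultures, 3,000 cells/well, were treated with compounds across 15 concentrations. After 16 hr at 37C with no CO2, cell viability was determined by CellTiter-Fluor fluorescence in the luciferase assay wells.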

Assay [13] can be described thus: qHTS assay to identify small molecule agonists of the estrogen receptor beta (ER-beta) signaling pathway - cell viability counter screen (AID 1259380). Further: nearly all actives have a fitted effect of over 30% in size. The procedure, abridged: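 Steps: plate ER-beta-UAS-bla HEK293T cells, rest 6 hr; add compounds in DMSO; incubate 16 hr at 37C, 5% CO2; add FRET substrate 2 hr; add CellTiter-Glo, wait 30 min at room temperature; read luminescence.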

For assay [14], the target named is Androgen receptor (Homo sapiens) (UniProt P10275). Put plainly: qHTS assay to identify small molecule agonists of the androgen receptor (AR) signaling pathway in the presence of an antagonist (AID 1259381; calls by dose curve; further: nearly all actives have a fitted effect of over 15% in size). In outline:
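Reporter-gene luminescence from MDA-kb2 cells exposed 16hr at 37C (0% CO2) to 15-point compound titrations with 3.0uM final nilutamide as AR antagonist.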

In assay [15] the target is Estrogen receptor (Homo sapiens) (UniProt P03372). As to the kind of experiment: qHTS assay to identify small molecule agonists of the estrogen receptor alpha (ER-alpha) signaling pathway in the presence of an antagonist (AID 1259383; calls by dose curve; further: top concentration of the series differs between compounds; nearly all actives have a fitted effect of over 15% in size). In outline: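 Readout was ERE-driven luciferase luminescence in VM7Luc4E2 cells, which express full-length ER-alpha endogenously. Compounds were tested at 15 concentrations for 22hr alongside 10.0nM ICI-182,780 (final concentration).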
Sequence of Estrogen receptor (Homo sapiens) (P03372 whole entry, looked up): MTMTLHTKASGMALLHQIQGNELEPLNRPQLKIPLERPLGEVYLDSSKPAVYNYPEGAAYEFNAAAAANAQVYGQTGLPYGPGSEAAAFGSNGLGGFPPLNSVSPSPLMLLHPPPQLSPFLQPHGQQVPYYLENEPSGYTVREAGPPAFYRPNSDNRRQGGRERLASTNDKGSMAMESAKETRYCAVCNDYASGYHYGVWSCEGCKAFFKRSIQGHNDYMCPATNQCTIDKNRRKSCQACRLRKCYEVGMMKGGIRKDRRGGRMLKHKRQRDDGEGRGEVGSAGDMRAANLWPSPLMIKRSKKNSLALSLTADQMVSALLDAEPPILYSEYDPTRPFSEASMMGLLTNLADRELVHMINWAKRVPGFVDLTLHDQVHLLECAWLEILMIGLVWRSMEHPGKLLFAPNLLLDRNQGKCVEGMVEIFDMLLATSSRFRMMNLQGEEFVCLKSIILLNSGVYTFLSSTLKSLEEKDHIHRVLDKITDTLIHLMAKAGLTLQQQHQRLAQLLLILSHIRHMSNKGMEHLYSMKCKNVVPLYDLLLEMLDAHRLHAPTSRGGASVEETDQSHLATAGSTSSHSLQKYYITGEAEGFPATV

Assay [16] can be described thus: qHTS assay to identify small molecule agonists or antagonists of the thyroid stimulating hormone receptor (TSHR) signaling pathway - wild type cell line counter screen (AID 1259384; calls by dose curve). The procedure, abridged:
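Counter screen in untransfected Hek293: compounds (15-point titration, triplicate) plus phosphodiesterase inhibitor Ro20-1724 added after 18 h plating; 30 min RT. Intracellular cAMP via competitive d2/cryptate immunoassay, 1 h incubation.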

Assay [17] can be described thus: qHTS assay to identify small molecule antagonists of the androgen receptor (AR) signaling pathway using the MDA cell line in the presence of 0.5 nM R1881 - cell viability counter screen (AID 1259242). Further: nearly all actives have a fitted effect of over 45% in size. In outline:
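qHTS format. MDA-kb2 (MMTV-luc, AR/GR responsive) + cpd + 0.5 nM R1881 final, 16 hr 37C/0% CO2 → CellTiter-Fluor 30 min → fluorescence intensity.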

Assay [18] has as its target Estrogen receptor beta (Homo sapiens) (UniProt Q92731). Put plainly: qHTS assay to identify small molecule agonists of the estrogen receptor beta (ER-beta) signaling pathway (AID 1259377; active means well fitted activation curve with a large enough effect in the signal ratio in the repeat runs, not every such curve was filed as active; the % refers to the signal ratio). In outline:
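HEK293T ER-beta-UAS-bla; 2% charcoal-stripped FBS; cells pre-incubated 6 hr, compound 16 hr, 37C/5% CO2; LiveBLAzer B/G FRET substrate 2 h RT; fluorescence intensity read.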

The nature of assay [19]: qHTS assay to identify small molecule antagonists of the estrogen receptor beta (ER-beta) signaling pathway - cell viability counter screen (AID 1259382). Further: series mostly up to about 92 µM; nearly all actives have a fitted effect of over 55% in size. The procedure, abridged: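 Viability is scored by CellTiter-Glo luminescence (30 min, room temperature) in ER-beta-UAS-bla HEK293T wells already read for reporter fluorescence. Compound exposure lasts 16 hr at 37C alongside 1nM 17-beta-estradiol in charcoal-stripped serum medium.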

The nature of assay [20]: qHTS assay to identify small molecule phospholipidosis (PLD) inducers (AID 1259344; active means well fitted curve in the direction sought with a large enough effect; an effect the other way counts as inactive or inconclusive). In outline: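 Phospholipid accumulation was scored by imaging: fixed, Hoechst-counterstained HepG2 cells stained with LipidTOX Red after 24 h compound exposure at 37 C. Read-outs were pit count and pit intensity per well or per cell, with amiodarone and DMSO controls.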

Values without a mark were called inactive. Results filed as inconclusive are left out. Activity calls are given as the source filed them. Unless noted, the call rests on the fitted dose curve; in most records, active means well fitted curve in the direction sought with a large enough effect in the repeat runs; inconclusive means weak or mixed curves; inactive means no such curve, though single readings can be large; an effect the other way counts as inactive or inconclusive.

Sequence of Androgen receptor (Homo sapiens) (P10275 whole entry, looked up): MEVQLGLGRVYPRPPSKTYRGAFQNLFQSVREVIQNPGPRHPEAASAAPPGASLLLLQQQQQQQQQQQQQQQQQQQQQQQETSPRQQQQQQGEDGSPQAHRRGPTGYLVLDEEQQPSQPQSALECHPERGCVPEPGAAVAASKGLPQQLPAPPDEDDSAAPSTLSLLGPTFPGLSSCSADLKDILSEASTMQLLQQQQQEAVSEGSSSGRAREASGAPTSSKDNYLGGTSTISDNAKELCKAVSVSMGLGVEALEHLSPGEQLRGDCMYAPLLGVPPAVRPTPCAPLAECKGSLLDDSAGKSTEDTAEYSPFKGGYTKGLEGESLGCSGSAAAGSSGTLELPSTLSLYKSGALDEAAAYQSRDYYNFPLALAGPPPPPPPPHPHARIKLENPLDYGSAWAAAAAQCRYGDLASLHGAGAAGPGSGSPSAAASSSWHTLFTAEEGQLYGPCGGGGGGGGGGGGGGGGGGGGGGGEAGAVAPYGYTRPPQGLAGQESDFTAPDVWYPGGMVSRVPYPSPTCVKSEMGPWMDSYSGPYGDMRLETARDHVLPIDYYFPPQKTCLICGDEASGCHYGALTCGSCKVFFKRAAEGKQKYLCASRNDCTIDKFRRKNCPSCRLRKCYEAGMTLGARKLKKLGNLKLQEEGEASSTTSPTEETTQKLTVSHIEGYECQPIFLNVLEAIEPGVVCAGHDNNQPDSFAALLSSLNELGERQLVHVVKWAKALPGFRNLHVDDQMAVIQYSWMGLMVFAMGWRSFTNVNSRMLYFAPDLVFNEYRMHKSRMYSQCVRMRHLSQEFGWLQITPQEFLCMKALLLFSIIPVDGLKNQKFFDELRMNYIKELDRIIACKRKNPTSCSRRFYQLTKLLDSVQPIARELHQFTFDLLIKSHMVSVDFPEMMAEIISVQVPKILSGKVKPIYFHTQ

`CCCOc1ccc2c(c1)CC[C@@H]1[C@@H]2CC[C@]2(C)C(OC)CC[C@@H]12` (some centres undefined): the Potency result in assay [1], in [2], in assay [4], in [5], in [7] and in assay [8] was “inactive” in each case. Further, the Potency entry in assay [9], in assay [10], in assay [11], in [12], in [13] and in assay [14] was “inactive” throughout. The Potency entry in assay [15] is “inactive”. For the same compound, the Potency in assay [3] was 13.3 µM (active). In addition, the compound was classed as inactive in [6] and in assay [16].

Regarding `Cc1ccc([N+](=O)[O-])cc1Cl`, the Potency entry in [1], in [2], in assay [5], in assay [7], in assay [8] and in assay [9] was “inactive” each time. Moreover, the Potency result in [11] and in assay [12] was “inactive” each time. In addition, the result in [17], in assay [6], in [18] and in assay [16] was inactive.

Consider `OC[C@H]1O[C@@H](O[C@H]2[C@H](O)[C@@H](O)[C@H](O)O[C@@H]2CO)[C@H](O)[C@@H](O)[C@H]1O`, for which the Potency result in assay [1], in assay [3], in assay [4], in [5], in assay [7] and in assay [8] was “inactive” in each case. Also, the Potency entry in assay [9], in [10], in [11], in assay [12], in assay [14] and in [15] was “inactive” throughout. Besides, the result in assay [17], in assay [6], in assay [18], in [19] and in [16] was inactive.

Take `C[C@]12C(=O)OC(=O)[C@H]1[C@H]1C=C[C@@H]2C1`: the Potency entry in assay [1], in assay [2], in assay [4], in assay [5], in [9] and in [12] was “inactive” throughout. Moreover, the Potency entry in assay [13] and in [15] was “inactive” each time. The compound was called inactive in assay [6], in [19] and in [16].

Consider `CN1CCN(c2c(F)cc3c(=O)c(C(=O)O)cn4c3c2SCC4)CC1`, for which the Potency result in assay [1], in assay [4], in assay [5], in [7], in assay [8] and in assay [9] was “inactive” in each case. Besides, the Potency result in assay [10], in [11], in assay [12] and in [15] was “inactive” each time. In addition, the outcome in assay [17], in assay [20], in assay [6], in assay [18], in [19] and in assay [16] was inactive.

For the compound `Cc1ccc(C=O)s1`, the Potency is 38.9 µM (active) in assay [1] and 48.6 µM (active) in assay [10]. The Potency entry in assay [2], in assay [5], in assay [7], in [8], in assay [9] and in [11] was “inactive” each time. For the same compound, the Potency entry in assay [12] and in assay [13] was “inactive” in each case. Further, the call in assay [6] and in [18] was inactive.

(Values after PubChem BioAssay (Tox21).)
